Reference: the supplement of paper PMC3484114
± gives the standard deviation.

Test system: OVCAR-3-derived ovarian cancer stem-like cells (spheroids)
Assay: cell growth relative to untreated control; higher = more growth (less inhibition)
Conditions: 2.29 µM; 96 h
Outline: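 After trypsin dissociation, OVCAR-3 spheroid-derived stem-like cells were placed in ultra-low attachment 96-well plates at 50,000 cells/mL in stem cell medium and preincubated for 24 h. Treatment at 2.29 uM followed for 96 h at 37°C, 5% CO2, with 4 replicate wells per compound. A 4 h TOX8 resazurin fluorescence read (ex 560/em 590 nm) gave viability, from which percent growth relative to untreated wells was derived after blank subtraction and Grubbs outlier removal.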

Structure (SMILES)	cell growth
O=C(CC1(O)C(=O)Nc2c(Cl)ccc(Cl)c21)c1ccc(Cl)cc1 (centres undefined)	142 ± 53%
CN1CCC23c4ccccc4NC1C21CCN(C)C3Nc2ccccc21	118 ± 10%
Cc1nc2c(o1)C(=O)c1ccccc1C2=Nc1ccccc1	123 ± 56%
O=C1c2ccccc2C(=O)c2c(O)c(NCCNCCO)cc(O)c21	82.8 ± 24%
O=C(O)c1ccccc1-c1ccccc1C(=O)Nc1ccc2c(c1)Cc1ccccc1-2	80.8 ± 29%
NC(=O)C1=C[C@H]2[C@H]3C=C[C@@]2(O)C(=O)O[C@@H]3O1	91.3 ± 15%
CCCC(=O)[O-].[Na+]	88.2 ± 19%
Cc1ccc(Nc2nc(C)c(C(/C=C/c3ccc(/C=C/C(=N\NC(=O)C[n+]4ccccc4)c4sc(Nc5ccc(C)cc5[N+](=O)[O-])nc4C)cc3)=N/NC(=O)C[n+]3ccccc3)s2)c([N+](=O)[O-])c1	110 ± 11%
O=C(CC1(O)C(=O)Nc2c(Cl)cc(Cl)cc21)c1cccc([N+](=O)[O-])c1 (centres undefined)	88.1 ± 30%
CCCCCCCCCCCCCCCCOCC(O)CO (centres undefined)	126 ± 28%
Cc1ccccc1NC(=O)/C=N/O	81 ± 7.2%
NC(=O)N/N=C1\CC2C3CC4C2C4C13 (centres undefined)	106 ± 20%
C/C(=N\NC(=S)N1CCN(C2CCCCCC2)CC1)c1ccccn1	14.7 ± 7.5%
Nc1ccc(S(=O)(=O)Nc2cnc3c(Cl)cccc3n2)cc1	100 ± 15%
C[C@H]1O[C@@H](c2ccc3c(c2O)C(=O)C2=C(C3=O)[C@@]3(O)C(=O)C[C@](C)(O)C[C@@]3(O)C=C2)C[C@@H](O)[C@@H]1O	62.7 ± 8.2%
Cc1cc(N(C)C)ccc1N=Nc1ccc2ncccc2c1	83.2 ± 6.3%
CC[C@@]1(O)C[C@H](O[C@H]2C[C@H](N(C)C)[C@H](O[C@H]3C[C@H](O)[C@H](O[C@H]4CCC(=O)[C@H](C)O4)[C@H](C)O3)[C@H](C)O2)c2c(cc3c(c2O)C(=O)c2c(O)cccc2C3=O)[C@@H]1C(=O)OC	48.2 ± 42%
Cc1ccc(NC(=S)C#N)c(C)c1	89.9 ± 27%
COc1ccc2cc1Oc1ccc(cc1)CC1c3cc(c(OC)cc3CCN1C)Oc1c(OC)c(OC)cc3c1C(C2)N(C)CC3 (centres undefined)	88.5 ± 18%
CCN(CC)CC(C)(C)C(=O)/C=C/c1ccc(C)cc1	80.7 ± 22%
C=CCOC1OC(CO[Si](C)(C)C(C)(C)C)C(OCc2ccccc2)C(OCc2ccccc2)C1OCc1ccccc1 (centres undefined)	116 ± 18%
CC(C)CCCC(=O)CCCCCCC(=O)CCN(O)C(=O)C(N)CO (centres undefined)	136 ± 15%
COC(=O)c1ccccc1OCc1cc(=O)oc2ccc(C)cc12	115 ± 20%
COc1ccc2nc(NC(=O)C(=O)CC(=O)c3ccc(Cl)cc3)sc2c1	109 ± 40%
